Measurements taken from PubChem BioAssay (NCI).
This is part of a sample that, as a whole, favours compounds with a hit. Of some 83,000 tested, about 20% had one in any assay.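 Testing used 96-well plates and a 48-hour single-concentration exposure. Example: -40 means 40% of the starting cells died.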 The source made the active and inactive calls. Rule for the calls: active = growth percent below 10; inactive = the rest.

How the values were obtained:
Assay in all cases: NCI-60 one-dose screen, 48 h (100 = growth as untreated, 0 = no growth, -100 = all killed)
Details in all cases: 10 µM unless noted
DU-145 prostate = system: DU-145 prostate
K-562 leukemia = system: K-562 leukemia
MALME-3M melanoma = system: MALME-3M melanoma
MDA-MB-231 breast = system: MDA-MB-231 breast
RXF 393 renal = system: RXF 393 renal
SF-268 CNS = system: SF-268 CNS
SF-295 CNS = system: SF-295 CNS
SF-539 CNS = system: SF-539 CNS
UACC-257 melanoma = system: UACC-257 melanoma
M14 melanoma = system: M14 melanoma
HCT-15 colon = system: HCT-15 colon
HT29 colon = system: HT29 colon
SNB-75 CNS = system: SNB-75 CNS
SNB-19 CNS = system: SNB-19 CNS
U251 CNS = system: U251 CNS
PC-3 prostate = system: PC-3 prostate
SK-MEL-5 melanoma = system: SK-MEL-5 melanoma
UACC-62 melanoma = system: UACC-62 melanoma
LOX IMVI melanoma = system: LOX IMVI melanoma
SK-MEL-28 melanoma = system: SK-MEL-28 melanoma

Measured: growth

O=C1NC2(Nc3ccccc31)C(=O)Nc1c(Cl)cc(Cl)cc12 (stereo not given)
inactive: DU-145 prostate 117% | K-562 leukemia 99.4% | MALME-3M melanoma 102% | MDA-MB-231 breast 94.9% | RXF 393 renal 115% | SF-268 CNS 96.8% | SF-295 CNS 101% | SF-539 CNS 100% | UACC-257 melanoma 110% | M14 melanoma 101% | HCT-15 colon 108% | HT29 colon 107% | SNB-75 CNS 80% | SNB-19 CNS 104% | U251 CNS 104% | PC-3 prostate 103% | SK-MEL-5 melanoma 99.9% | UACC-62 melanoma 101% | LOX IMVI melanoma 95.9% | SK-MEL-28 melanoma 118%

NS(=O)(=O)c1ccccc1NC(=O)Nc1nc2ccccc2s1
inactive: DU-145 prostate 106% | K-562 leukemia 97.5% | MALME-3M melanoma 91.9% | MDA-MB-231 breast 97% | RXF 393 renal 98.4% | SF-268 CNS 98.1% | SF-295 CNS 94.6% | SF-539 CNS 95.8% | UACC-257 melanoma 102% | M14 melanoma 93.5% | HCT-15 colon 100% | HT29 colon 98.2% | SNB-75 CNS 86.9% | SNB-19 CNS 98% | U251 CNS 99.1% | PC-3 prostate 97.8% | SK-MEL-5 melanoma 99.8% | UACC-62 melanoma 101% | LOX IMVI melanoma 91.8% | SK-MEL-28 melanoma 103%

c1ccc2cc(C[n+]3ccn(CCCCCCCCCCn4cc[n+](Cc5ccc6ccccc6c5)c4)c3)ccc2c1
active: K-562 leukemia 8.6% | MALME-3M melanoma -20.4% | RXF 393 renal 9.07% | UACC-257 melanoma -13.8% | HT29 colon -32.5% | SNB-75 CNS -1.15% | PC-3 prostate 7.04% | SK-MEL-5 melanoma -56.4% | LOX IMVI melanoma -53.9%
inactive: DU-145 prostate 28.4% | MDA-MB-231 breast 16.5% | SF-268 CNS 13.7% | SF-295 CNS 16.5% | SF-539 CNS 10.4% | M14 melanoma 31.8% | HCT-15 colon 50.5% | SNB-19 CNS 22.8% | U251 CNS 11.7% | UACC-62 melanoma 16.9% | SK-MEL-28 melanoma 20.6%

O=C(NCCCl)Nc1ncccc1OCc1ccccc1
inactive: DU-145 prostate 105% | K-562 leukemia 103% | MALME-3M melanoma 103% | MDA-MB-231 breast 101% | RXF 393 renal 108% | SF-268 CNS 102% | SF-295 CNS 99.9% | SF-539 CNS 106% | UACC-257 melanoma 107% | M14 melanoma 99.8% | HCT-15 colon 95% | HT29 colon 94.5% | SNB-75 CNS 103% | SNB-19 CNS 103% | U251 CNS 110% | PC-3 prostate 99% | SK-MEL-5 melanoma 95.9% | UACC-62 melanoma 92.5% | LOX IMVI melanoma 102% | SK-MEL-28 melanoma 108%

COc1ccc(/C=N\Nc2nc(SCCC(C)C)nc(-c3ccc(OC)cc3)c2C#N)cc1
active: SNB-75 CNS -19.4% | U251 CNS 7.04%
inactive: DU-145 prostate 72.8% | K-562 leukemia 82% | MALME-3M melanoma 64.6% | MDA-MB-231 breast 77.6% | RXF 393 renal 80.5% | SF-268 CNS 78.9% | SF-295 CNS 17.4% | SF-539 CNS 24.6% | UACC-257 melanoma 91.6% | M14 melanoma 87.6% | HCT-15 colon 74.6% | HT29 colon 55% | SNB-19 CNS 69.5% | PC-3 prostate 72.3% | SK-MEL-5 melanoma 94.3% | UACC-62 melanoma 79.1% | LOX IMVI melanoma 66% | SK-MEL-28 melanoma 104%

Cc1c2cnccc2c(C)c2c1c1cc(C#N)ccc1n2C
active: DU-145 prostate 3.34% | K-562 leukemia -8.24% | MALME-3M melanoma -77.4% | MDA-MB-231 breast -23.5% | RXF 393 renal -85.1% | SF-268 CNS -8.27% | SF-295 CNS -11.7% | SF-539 CNS -61.7% | UACC-257 melanoma -29% | M14 melanoma -83.3% | HCT-15 colon -20.6% | HT29 colon -18.9% | SNB-75 CNS -35.8% | SNB-19 CNS -1.41% | U251 CNS -10.5% | PC-3 prostate -17.2% | SK-MEL-5 melanoma -98.7% | UACC-62 melanoma -52.6% | LOX IMVI melanoma -35.6% | SK-MEL-28 melanoma -39.7%

O=C(O)CCCN1C(=O)/C(=C/c2cn(-c3ccccc3)nc2-c2ccc([N+](=O)[O-])cc2)SC1=S
active: M14 melanoma -8.74%
inactive: DU-145 prostate 58.5% | K-562 leukemia 56.5% | MALME-3M melanoma 52.1% | MDA-MB-231 breast 85.5% | RXF 393 renal 86.7% | SF-268 CNS 52.8% | SF-295 CNS 34.8% | SF-539 CNS 55.5% | UACC-257 melanoma 84.6% | HCT-15 colon 35.8% | HT29 colon 87.1% | SNB-75 CNS 95.7% | SNB-19 CNS 48.9% | U251 CNS 38.2% | PC-3 prostate 56.4% | SK-MEL-5 melanoma 52.7% | UACC-62 melanoma 47% | LOX IMVI melanoma 46.2% | SK-MEL-28 melanoma 49.4%
